Experiment [1] deals with Gonadotropin-releasing hormone receptor (Homo sapiens) (UniProt P30968). The experiment is described as follows: Human gonadotropin-releasing hormone receptor (GnRHR) small molecule agonists, calcium flux assay in GnRHR-HEK293 cells (AID 1920063). Further: nearly all actives have a fitted effect of over 35% in size. Summed up: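 HEK293 cells stably expressing human GnRHR were dye-loaded for 1 h at 37 C. Compound was added in agonist mode and fluorescence (Ex/Em 480/540) recorded kinetically for 3 min. Fifteen concentrations, triplicates.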
(In general: Calcium assays in cells follow changes in intracellular calcium, usually with a dye or a luminescent sensor.)

The target in experiment [2] is KiSS-1 receptor (Homo sapiens) (UniProt Q969F8). Put plainly: Human kisspeptin (KISS1R) small molecule agonists, calcium flux assay in KISS1R-HEK293 cells (AID 1920064; active means well fitted activation curve with a large enough effect in the repeat runs). Put shortly: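 HEK293 cells stably expressing human KISS1R were loaded with calcium dye for 1 h at 37 C, then given compound; fluorescence (Ex/Em 480/540) was read kinetically for 3 min. Fifteen concentrations, triplicate.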

The nature of experiment [3]: G protein-coupled receptor (GPCR) small molecule agonists, calcium flux assay: HEK293 wild type cell line counter screen (AID 1920065). Further: potency means the concentration at half of the fitted maximal effect. Put shortly:
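Wild-type HEK293 cells plated 18 h, loaded with calcium dye 1 h at 37 C, then compounds added in agonist mode (ATP as positive control). Kinetic fluorescence Ex/Em 480/540 recorded 3 min at 1 sec intervals; 15 concentrations, triplicate.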

A short description of experiment [4]: p53 small molecule agonists, cell-based qHTS assay with human liver microsomes (AID 1963577).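 Further: p53 response element beta-lactamase reporter cells with liver microsomes plus NADPH.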 Summed up:
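Steps: plate p53RE-bla cells, incubate 5 h at 37 C; add compound in DMSO; add microsomes (0.5 mg/mL final) and NADPH (0.5 mg/mL final); incubate 16 h at 37 C; add LiveBLAzer, 2 h RT; read fluorescence.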

Experiment [5] is described as follows: p53 small molecule agonists, cell-based qHTS assay with rat liver microsomes (AID 1963578). Put shortly: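 Metabolic activation is supplied by rat liver microsomes with NADPH (each 0.5 mg/mL final). p53RE-bla cells incubate with compound 16 h at 37 C; reporter activity is measured by LiveBLAzer fluorescence.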
The nature of experiment [6]: p53 small molecule agonists, cell-based qHTS assay with rat liver microsomes: qHTS cell viability counter screen (AID 1963580). Further: nearly all actives have a fitted effect of over 45% in size. Further: potency means the concentration at half of the fitted maximal effect. Summed up: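 p53RE-bla HCT-116 cells (4,000/well) rested 5 h at 37 C, then given Tox21 compounds in DMSO with rat liver microsomes (0.5 mg/mL final) plus NADPH (0.5 mg/mL final) for 16 h at 37 C. Viability read by CellTiter-Glo luminescence after 30 min at room temperature.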

Experiment [7] is described as follows: p53 small molecule agonists, cell-based qHTS assay: qHTS cell viability counter screen (AID 1963581). Further: nearly all actives have a fitted effect of over 45% in size. Further: potency means the concentration at half of the fitted maximal effect. Put shortly: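 p53RE-bla HCT-116 cells, compounds added 5 h after plating and incubated 16 h at 37 C. Cytotoxicity measured in the same wells as intracellular ATP by CellTiter-Glo luminescence after 30 min at room temperature.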
The target in experiment [8] is Muscarinic acetylcholine receptor M1 (Homo sapiens) (UniProt P11229). The experiment is described as follows: Cholinergic receptor muscarinic 1 (CHRM1) small molecule agonists, cell-based qHTS assay (AID 1963589). Further: nearly all actives have a fitted effect of over 35% in size. Summed up: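 CHO cells stably expressing human CHRM1 were loaded with calcium dye for 1 h at 37 C, then compound was added in agonist mode. Intracellular calcium fluorescence was followed kinetically at 1 s intervals. Fifteen concentrations were tested in three independent runs.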
In general terms: Quantitative high-throughput screening tests each substance at several concentrations.

The target in experiment [9] is D(2) dopamine receptor (Homo sapiens) (UniProt P14416). The experiment is described as follows: Dopamine D2 receptor (DRD2) small molecule agonists, cell-based qHTS assay (AID 1963594). Further: nearly all actives have a fitted effect of over 35% in size. Put shortly:
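HEK293 cells stably expressing DRD2 were cultured 24 h at 37 C, then given Ro20-1724 (0.1 mM final) and compounds for 10 min at room temperature. NKH477 (200nM) was then added for 30 min. cAMP was read by HTRF.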

Experiment [10] in a line: p53 small molecule agonists, cell-based qHTS assay with human liver microsomes: qHTS cell viability counter screen (AID 1963579). Further: nearly all actives have a fitted effect of over 45% in size. Summed up: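 After the 460/530 nm beta-lactamase read, CellTiter-Glo was added to the same wells and luminescence measured after 30 min at room temperature, giving viability of p53RE-bla cells treated 16 h with compounds plus microsomes and NADPH.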

Experiment [11] in a line: p53 small molecule agonists, cell-based qHTS assay (AID 1963582; active means well fitted activation curve with a large enough effect in the signal ratio in the repeat runs, not every such curve was filed as active; the % refers to the signal ratio). Summed up:
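p53RE-bla reporter cells, compounds added in DMSO after 5 h plating, incubated 16 h at 37 C. Beta-lactamase read via 2 h room-temperature LiveBLAzer B/G FRET substrate, fluorescence intensity.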

The target in experiment [12] is 5-hydroxytryptamine receptor 2A (Homo sapiens) (UniProt P28223). The experiment is described as follows: 5-hydroxytryptamine receptor 2A (HTR2A) small molecule antagonists, cell-based qHTS assay (AID 1963586). Further: nearly all actives have a fitted effect of over 45% in size. Summed up: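 Antagonist-mode intracellular calcium assay: DOI (4 nM) added after 5 min compound pre-incubation at room temperature to dye-loaded HTR2A-CHO cells. Fluorescence followed for 3 min, sampled every second.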

Experiment [13] has as its target Muscarinic acetylcholine receptor M1 (Homo sapiens) (UniProt P11229). The experiment is described as follows: Cholinergic receptor muscarinic 1 (CHRM1) small molecule antagonists, cell-based qHTS assay (AID 1963588). Further: nearly all actives have a fitted effect of over 40% in size. Put shortly: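 CHRM1-CHO calcium-flux assay, antagonist mode. Cells were seeded 18 h, dye-loaded 1 h at 37 C and given compound for 5 min at RT, then acetylcholine was added at 50nM. FDSS fluorescence was read 3 min; 15 concentrations, three runs.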

A short description of experiment [14]: cAMP Responsive Elements (CRE) small molecule antagonists, cell-based qHTS assay (AID 1963591; active means well fitted inhibition curve with a large enough effect in the signal ratio in the repeat runs, not every such curve was filed as active; the % refers to the signal ratio). Summed up:
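CRE-bla HEK293T cells plated 18 h, then given compound plus NKH477 at 0.25 uM final for 3 h at 37C. Beta-lactamase reporter read with LiveBLAzer B/G FRET substrate after 2 h at room temperature.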

In experiment [15] the target is Beta-2 adrenergic receptor (Homo sapiens) (UniProt P07550). The experiment is described as follows: Adrenergic beta2 receptor (ADRB2) small molecule antagonists, cell-based qHTS assay (AID 1963592). Further: series mostly up to about 92 µM; nearly all actives have a fitted effect of over 50% in size. Put shortly: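 Cells (CHO, stable ADRB2 overexpression) incubated 18-20hr at 37C; compounds added from DMSO; agonist mix (1nM isoproterenol, 100uM IBMX, 25uM Ro-20-1724) added; 0.5hr RT; d2-cAMP and anti-cAMP-cryptate added; 1hr RT; 665/615 nm read.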

Experiment [16] has as its target D(2) dopamine receptor (Homo sapiens) (UniProt P14416). Put plainly: Dopamine D2 receptor (DRD2) small molecule antagonists, cell-based qHTS assay (AID 1963595; active means well fitted inhibition curve with a large enough effect in the signal ratio in the repeat runs, with a control signal flat; the % refers to the signal ratio; further: potency means the concentration at half of the fitted maximal effect). Summed up: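 HEK293 cells stably expressing DRD2, preincubated with 0.1 mM Ro20-1724 and compounds 10 min, were stimulated with 200 nM NKH477 plus 12 nM quinpirole for 30 min at room temperature; cAMP measured by HTRF (665/620 nm).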

Experiment [17] can be described thus: cAMP Responsive Elements (CRE) small molecule agonists, cell-based qHTS assay (AID 1963590). Further: potency means the concentration at half of the fitted maximal effect. Put shortly:
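CRE-bla HEK 293T cells, 2,000/well in DMEM with 10% dialyzed FBS and 25 mM HEPES, pre-incubated 18 h at 37 C, then exposed to compound 3 h at 37 C. Beta-lactamase reporter read with LiveBLAzer B/G FRET substrate after 2 h at room temperature.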

The target of experiment [18] is 5-hydroxytryptamine receptor 2A (Homo sapiens) (UniProt P28223). Put plainly: 5-hydroxytryptamine receptor 2A (HTR2A) small molecule agonists, cell-based qHTS assay (AID 1963587). Further: nearly all actives have a fitted effect of over 30% in size. Further: potency means the concentration at half of the fitted maximal effect. Put shortly: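 HTR2A-CHO cells, plated 18 h at 37 C/5% CO2, dye-loaded 1 h at 37 C; compounds in DMSO added by pin tool (agonist mode). Intracellular calcium flux read as kinetic fluorescence on FDSS over 2 min at 1 s intervals.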

Experiment [19] addresses Beta-2 adrenergic receptor (Homo sapiens) (UniProt P07550). Put plainly: Adrenergic beta2 receptor (ADRB2) small molecule agonists, cell-based qHTS assay (AID 1963593).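 Further: CHO cells stably overexpressing human ADRB2.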 Put shortly:
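CHO cells stably over-expressing ADRB2 were plated overnight at 37C, then dosed with compounds plus a stimulation mix containing 100uM IBMX and 25uM Ro-20-1724 for 0.5hr at room temperature. cAMP was measured by HTRF competition, 1hr.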

Unmarked numbers belong to inactive results. Records with an inconclusive call do not appear. Activity calls are given as the source filed them. Unless noted, the call rests on the fitted dose curve.

We go through 8 compounds from PubChem BioAssay (Tox21).
On the % scale 0 is the no-effect control and ±100 the full control effect.

KiSS-1 receptor (Homo sapiens), sequence (Q969F8 whole entry, looked up): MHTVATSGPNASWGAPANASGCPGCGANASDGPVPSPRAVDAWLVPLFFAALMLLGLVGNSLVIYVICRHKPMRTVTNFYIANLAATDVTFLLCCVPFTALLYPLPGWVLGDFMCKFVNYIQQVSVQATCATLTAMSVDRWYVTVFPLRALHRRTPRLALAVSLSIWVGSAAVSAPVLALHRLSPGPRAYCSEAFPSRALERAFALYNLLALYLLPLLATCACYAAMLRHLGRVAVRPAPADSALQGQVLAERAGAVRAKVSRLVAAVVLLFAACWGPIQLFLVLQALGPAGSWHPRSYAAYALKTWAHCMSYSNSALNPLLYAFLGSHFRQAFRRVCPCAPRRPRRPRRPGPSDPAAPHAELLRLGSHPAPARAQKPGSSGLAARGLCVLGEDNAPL
D(2) dopamine receptor (Homo sapiens), sequence (P14416 whole entry, looked up): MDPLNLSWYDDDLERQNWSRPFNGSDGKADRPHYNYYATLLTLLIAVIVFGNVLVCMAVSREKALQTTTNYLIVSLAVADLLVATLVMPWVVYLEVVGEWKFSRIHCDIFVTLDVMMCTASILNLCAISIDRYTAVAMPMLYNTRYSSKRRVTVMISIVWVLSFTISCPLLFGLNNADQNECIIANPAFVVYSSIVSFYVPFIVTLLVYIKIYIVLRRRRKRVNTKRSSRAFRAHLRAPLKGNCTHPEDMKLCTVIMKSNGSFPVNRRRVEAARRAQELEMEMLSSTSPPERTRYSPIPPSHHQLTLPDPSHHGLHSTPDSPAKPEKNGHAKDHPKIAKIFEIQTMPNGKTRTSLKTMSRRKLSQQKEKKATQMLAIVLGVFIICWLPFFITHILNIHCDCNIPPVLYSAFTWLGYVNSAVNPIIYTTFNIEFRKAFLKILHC
Beta-2 adrenergic receptor (Homo sapiens), sequence (P07550 whole entry, looked up): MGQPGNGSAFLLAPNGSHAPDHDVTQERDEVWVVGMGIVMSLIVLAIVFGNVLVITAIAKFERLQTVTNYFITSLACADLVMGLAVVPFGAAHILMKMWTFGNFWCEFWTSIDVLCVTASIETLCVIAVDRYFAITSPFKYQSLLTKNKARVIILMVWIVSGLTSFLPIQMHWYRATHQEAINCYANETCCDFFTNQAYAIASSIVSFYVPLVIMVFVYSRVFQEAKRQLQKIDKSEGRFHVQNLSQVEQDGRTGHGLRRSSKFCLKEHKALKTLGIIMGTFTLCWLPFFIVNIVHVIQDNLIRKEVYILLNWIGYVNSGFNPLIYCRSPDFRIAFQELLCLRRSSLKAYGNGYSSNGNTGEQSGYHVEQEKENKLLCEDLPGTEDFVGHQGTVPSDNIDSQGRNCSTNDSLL
Muscarinic acetylcholine receptor M1 (Homo sapiens), sequence (P11229 whole entry, looked up): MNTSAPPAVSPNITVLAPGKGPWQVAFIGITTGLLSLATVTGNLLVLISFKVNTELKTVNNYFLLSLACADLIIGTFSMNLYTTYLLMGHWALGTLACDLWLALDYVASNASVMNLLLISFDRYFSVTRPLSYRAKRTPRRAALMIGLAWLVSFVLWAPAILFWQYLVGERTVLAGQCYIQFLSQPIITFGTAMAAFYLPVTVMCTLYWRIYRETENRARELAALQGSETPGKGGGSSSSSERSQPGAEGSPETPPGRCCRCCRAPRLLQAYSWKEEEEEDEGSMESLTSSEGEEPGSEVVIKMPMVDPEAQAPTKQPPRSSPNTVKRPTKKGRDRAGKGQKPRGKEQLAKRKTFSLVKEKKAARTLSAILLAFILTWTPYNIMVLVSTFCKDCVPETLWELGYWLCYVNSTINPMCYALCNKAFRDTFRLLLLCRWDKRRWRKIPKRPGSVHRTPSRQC
Gonadotropin-releasing hormone receptor (Homo sapiens), sequence (P30968 whole entry, looked up): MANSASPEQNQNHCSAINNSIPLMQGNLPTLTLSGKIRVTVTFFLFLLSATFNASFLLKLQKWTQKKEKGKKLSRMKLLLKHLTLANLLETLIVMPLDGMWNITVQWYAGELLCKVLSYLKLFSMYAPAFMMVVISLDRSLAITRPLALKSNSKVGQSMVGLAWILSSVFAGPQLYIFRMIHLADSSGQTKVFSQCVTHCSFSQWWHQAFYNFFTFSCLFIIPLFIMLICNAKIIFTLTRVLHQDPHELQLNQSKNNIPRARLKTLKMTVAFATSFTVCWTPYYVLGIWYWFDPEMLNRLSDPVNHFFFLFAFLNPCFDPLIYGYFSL
5-hydroxytryptamine receptor 2A (Homo sapiens), sequence (P28223 whole entry, looked up): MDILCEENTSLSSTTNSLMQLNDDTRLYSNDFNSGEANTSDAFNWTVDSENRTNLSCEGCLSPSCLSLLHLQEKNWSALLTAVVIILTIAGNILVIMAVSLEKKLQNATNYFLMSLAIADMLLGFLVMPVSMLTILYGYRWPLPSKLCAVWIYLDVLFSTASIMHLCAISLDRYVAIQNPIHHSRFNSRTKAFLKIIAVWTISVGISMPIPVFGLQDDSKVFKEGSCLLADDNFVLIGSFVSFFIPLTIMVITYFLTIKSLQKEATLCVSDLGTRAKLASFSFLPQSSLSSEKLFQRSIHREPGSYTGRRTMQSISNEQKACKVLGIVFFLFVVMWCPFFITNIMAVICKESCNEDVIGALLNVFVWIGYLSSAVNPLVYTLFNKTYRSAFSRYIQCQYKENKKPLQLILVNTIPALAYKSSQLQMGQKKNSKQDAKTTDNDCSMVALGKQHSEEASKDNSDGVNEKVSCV

As to `CCc1cc(SCc2sc(-c3ccc(C(F)(F)F)cc3)nc2CN2CCN(c3ccc(OC)cc3)CC2)ccc1OCC(=O)O`, the Potency entry in [1], in experiment [2], in [3], in experiment [4], in experiment [5] and in experiment [8] was “inactive” in each case. Moreover, in experiment [9], the Potency result was “inactive”. In addition, the Potency in [6] is 32.4 µM (active); in [7], 12.9 µM (active).

Take `CCCC(C)C(=O)O` (centres undefined): the Potency entry in experiment [1], in experiment [2], in experiment [3], in experiment [4], in [5] and in [10] was “inactive” each time. Further, the Potency result in experiment [6], in experiment [7], in [11], in [12], in experiment [13] and in [8] was “inactive” each time. Besides, the Potency result in experiment [14], in experiment [15] and in experiment [16] was “inactive” each time.

Consider `Nc1ccc(N)c2c1C(=O)c1ccccc1C2=O`, for which the Potency entry in experiment [1], in [2], in [3], in experiment [4], in [5] and in experiment [10] was “inactive” throughout. Besides, the Potency result in [6], in experiment [7], in experiment [13], in [8] and in experiment [17] was “inactive” in each case.

`CCCCCCCCCCC1CO1` (centres undefined): the Potency entry in experiment [1], in experiment [2], in [3], in experiment [4], in experiment [5] and in [10] was “inactive” in each case. The Potency result in experiment [6], in [7], in experiment [11], in experiment [12], in experiment [18] and in experiment [13] was “inactive” throughout. Further, the Potency entry in experiment [8], in experiment [14], in experiment [15], in experiment [9] and in experiment [16] was “inactive” in each case.

`CC(C)(C)c1ccc(OC(=O)c2ccccc2O)cc1`: the Potency entry in experiment [1], in experiment [2], in [3], in experiment [4], in experiment [5] and in experiment [10] was “inactive” each time. The Potency result in experiment [6], in [7], in experiment [11], in [12], in [18] and in [13] was “inactive” throughout. For the same compound, the Potency entry in [8], in [14], in experiment [15], in [9] and in experiment [16] was “inactive” each time.

For the compound `[O-][n+]1ccccc1SSc1cccc[n+]1[O-]`, in experiment [1], the activity change was 17.2% [at 11.8 µM, active compounds read high]. In addition, the activation in experiment [2] is 1.71% [at 15.8 µM]; in experiment [4], -14.9% [at 13.5 µM]; in experiment [5], -12.8% [at 13.6 µM]; in experiment [17], -1.24% [at 19 µM]; in experiment [19], 17.9% [at 19 µM]. Moreover, the Potency in [3] was 4.65 µM (active); in experiment [6], 0.547 µM (active); in experiment [18] it was 9.28 µM (active). In experiment [7], the activity change, negative = cytotoxicity was 8.83% [at 13.5 µM]. For the same compound, the activity, negative = inhibition in experiment [13] is 9.35% [at 12.6 µM]. In addition, the results for the activity change, negative = inhibition in experiment [15] and in experiment [16] were 11.4% [at 19 µM] and -21.1% [at 18.9 µM], respectively.

As for `COc1cc2c(cc1OC)-c1cc(=Nc3c(C)cc(C)cc3C)n(C)c(=O)n1CC2`, the Potency entry in experiment [1], in experiment [2], in experiment [3], in [4], in experiment [5] and in [6] was “inactive” in each case. In addition, the Potency result in experiment [11], in experiment [12], in [18], in experiment [15] and in experiment [9] was “inactive” throughout. Also, the Potency is 4.22 µM (active) in [17] and 15 µM (active) in experiment [16].

As for `CCCCC/C=C\C=C\C(=O)OCC`, the Potency entry in [1], in experiment [2], in experiment [3], in [4], in experiment [5] and in experiment [10] was “inactive” in each case. The Potency result in experiment [6], in experiment [7], in [11], in [8], in experiment [15] and in [19] was “inactive” throughout. In addition, the Potency entry in experiment [9] and in experiment [16] was “inactive” in each case.
